Reference: PubChem BioAssay (NCI)
The panel holds about 79,000 compounds, 15% with a hit somewhere; the sample as a whole holds those more often. Unmarked numbers belong to inactive results. Activity calls are given as the source filed them. Rule as the data show it: active = growth inhibition above about 70%; inactive = the rest.

test: NCI Yeast Anticancer Drug Screen. Data for the mlh1 rad18 strain (AID 175); conditions: S. cerevisiae mlh1 rad18 strain growth inhibition; at 5.0 µM (retest, dose inferred, filed as 0.5); active compounds read high
Method in brief: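 Steps: expose repair-defective yeast to compound; measure growth; express inhibition against vehicle-treated controls.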

SMILES | growth inhibition
Cc1ccc(O)c(C(c2cc(C)ccc2O)c2ccccc2Cl)c1 | 97% (active)
O=c1ssc(=Nc2ccc(Cl)cc2)n1-c1ccc(Cl)cc1 | 30%
CC(=O)OC1CCC2(C)C(CCC3C4=CCC(C5COC(=O)C5)C4(C)CCC32)C1 (stereo not given) | 11%
CCN(CC)CCCC(C)Nc1cc(F)cc2cccnc12 (stereo not given) | 20%
CC1CN(CCCN2c3ccccc3Sc3ccc(Cl)cc32)C(C)(C)C1 (stereo not given) | 9%
O=S(=O)(O)c1ccc2c(c1)C1C(C3C2C2(Cl)C(Cl)=C(Cl)C3(Cl)C2(Cl)Cl)C2(Cl)C(Cl)=C(Cl)C1(Cl)C2(Cl)Cl (stereo not given) | 23%
OC(CN1CCC(c2ccccc2)CC1)c1ccc(Br)cc1 (stereo not given) | 80% (active)
CCOC(=O)/C(C#N)=C\c1cccc2ccccc12 | -2%
COc1ccc2c(c1)CCC(N1CCCC(O)C1)C2 (stereo not given) | 14%
COc1cccc(N2CCN(CC(O)COc3cc4c(c5c3CCCC5)CCCC4)CC2)c1 (stereo not given) | 12%
CC(=O)Oc1ccc(Cl)cc1Cc1cc(Cl)ccc1OC(C)=O | 2%
CC(O)c1c2c(cc3c1CC1(C3)Cc3cc4c(c(C(C)O)c3C1)CCC4)CCC2 (stereo not given) | -17%
O=c1c2ccccc2nc(-c2ccccc2)n1NC(=S)Nc1ccc(Cl)cc1[N+](=O)[O-] | 2%
O=C(CCCN1CCc2[nH]c3cc(F)ccc3c2C1)c1ccc(F)cc1 | 12%
OC(C(=Nc1ccccc1)c1ccccc1)c1ccccc1 (stereo not given) | 39%
N#CC1CCCC(Cc2ccccc2)(c2ccccc2)C1=O (stereo not given) | -6%
CC(OC(=O)Nc1cccc(Cl)c1)c1ccccc1 (stereo not given) | 11%
O=C(O)/C=C/c1c2ccccc2cc2ccccc12 | 47%
Cc1c[nH]c2c(O)cc3c(c12)[C@H](CCl)CN3C(=O)c1cc2cc(NC(=O)Nc3ccc4[nH]c(C(=O)N5C[C@@H](CCl)c6c5cc(O)c5[nH]cc(C)c65)cc4c3)ccc2[nH]1 | 78% (active)
Cc1ccc(S(=O)(=O)OC(C=O)C(O)C(O)COC(c2ccccc2)(c2ccccc2)c2ccccc2)cc1 (stereo not given) | 99% (active)

SMILES | growth inhibition
COc1cc2c(cc1C(C)C)CCC1C(C)(C#N)CCCC21C (stereo not given) | -3%
Fc1ccc(NC(=S)SCc2ccc(Cl)c(Cl)c2)c(F)c1 | 9%
COC(=O)/C=C(\NC1CC(OC2C[C@](O)(C(C)=O)Cc3c(O)c4c(c(O)c32)C(=O)c2c(OC)cccc2C4=O)OC(C)C1O)C(=O)OC (stereo not given in full) | -6%
O=C1CSC(=S)N1c1ccc(F)cc1F | 3%
CS(=O)(=O)OCCN(CCOS(C)(=O)=O)c1ccc(C=Nc2ccc3ccccc3c2)c(Cl)c1 | 7%
CN(C)C(=O)Nc1ccc(Cc2ccc(NC(=O)N(C)C)cc2)cc1 | -33%
O=c1c(Cl)c(Cl)c(=O)c2sc3cc(Cl)ccc3[nH]c1=2 | 2%
O=S(=O)(O)C(O)c1ccc2ccc3cccc4ccc1c2c34 (stereo not given) | 3%
N#Cc1cc([N+](=O)[O-])ccc1NC(=O)/C(=N/N)C(C(=O)c1ccc(Cl)c(Cl)c1)C1OC(=O)c2ccccc21 (stereo not given) | 5%
O=C(Nc1ccc(Cl)c(Cl)c1Cl)Oc1c(Cl)c(Cl)c(Cl)c(Cl)c1Cl | 20%
O=[N+]([O-])c1cc(Cl)cc2c1nc(NCCO)c1ccccc12 | 86% (active)
CCNc1nc(C(F)(F)F)nc2nc[nH]c12 | -3%
CC1CCN(CCOC(=O)C(c2ccccc2)C2C=CCCC2)C1 (stereo not given) | 14%
CCOC(=O)c1c(N)sc2c1CCCCC2 | -142%
CC(C(O)Cc1ccccc1)N(C)N=Nc1ccc([N+](=O)[O-])cc1 (stereo not given) | 51%
O=[N+]([O-])c1ccc(/C=c2\sc3scc(-c4ccc([N+](=O)[O-])cc4)[n+]3\c2=C/c2ccc([N+](=O)[O-])cc2)cc1 | 99% (active)
Oc1cc(C(c2ccccc2)c2ccccc2)c2ccccc2c1O | 34%
CC1=CC2OC3CC4OC(=O)/C=C/C=C/C(C(C)O)OCC(=O)C(C)CC(=O)OCC2(CC1)C4(C)C31CO1 (stereo not given) | 65%
CC(NNC(=S)N1CCCCCC1)c1cc2ccccc2cn1 (stereo not given) | 47%
CC(C)C1=CC23CCC4C(C)(C(=O)O)CCCC4(C)C2CC1C1C(=O)C=CC(=O)C13 (stereo not given) | 88% (active)
